According to PubChem BioAssay (NCATS):
Several values for one entry are separate records, joined by “and”; a condition that tells them apart may be missing. Equal values may be shown once. Unmarked numbers belong to inactive results. Records with an inconclusive call do not appear. Entries that show only a call come without a potency. Activity calls are given as the source filed them. Unless noted, the call rests on the fitted dose curve; in most records, active means well fitted curve in the direction sought with a large enough effect; inconclusive means small, poorly fitted or top-dose-only effect, or another doubt; inactive means no such curve, though single readings can be large; an effect the other way counts as inactive or inconclusive.

Assays:
[1] = Cell Viability - BJ (AID 421; calls by dose curve;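 further: potency means the concentration at half of the fitted maximal effect; cells exposed to compound for 40 hours at 37 °C before readout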); conditions: BJ fibroblast viability, qHTS
How it was run: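 Luminescent ATP signal (CellTiter-Glo, 20 min at room temperature) served as the read-out of viable BJ cells after 40 hours of compound treatment. Responses were scaled between DMSO and 100 uM tamoxifen, and AC50 values were obtained by Hill modeling.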

[2] = biological target: Mitogen-activated protein kinase 10 (Mus musculus) (UniProt Q61831); experiment: JNK3 AlphaScreen Assay (AID 530; active means well fitted curve in either direction with a large enough effect, not every such curve was filed as active;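 further: kinase came from lysate of stimulated human HepG2 cells; signal reports phosphorylation of biotinylated GST-cJun 1-79 at Ser73 with 10 µM ATP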); conditions: JNK3 lysate, c-Jun phosphorylation; series mostly up to 57.1 µM
How it was run: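 Kinase buffer: 20 mM Tris-HCl pH 7.6, 10 mM MgCl2, 1 mM DTT, 0.1 mM Na3VO4, 0.01% Tween-20; ATP 10 uM. Substrate biotin-GST-cJun(1-79), enzyme from activated HepG2 lysates. Detection by Ser73 phospho-antibody AlphaScreen.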

[3] = Cell Viability - Mesenchymal (AID 546); conditions: mesenchymal cells viability, qHTS; series mostly up to 91.7 µM;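 further: cells exposed to compound for 40 hours before reading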
How it was run: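 CellTiter-Glo luminescence (intracellular ATP, 20 min room temperature) after 40 hr compound exposure at 37 °C of 1000 glomerulus-derived human kidney mesenchymal cells/well; AC50 values obtained by fitting qHTS concentration-response data to the Hill equation.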

[4] = Cellular Toxicity (caspase-3) HepG2 (AID 654); conditions: HepG2 caspase-3 activation, luminescence, 0% = DMSO only, 100% = tamoxifen; series mostly up to 92.2 µM;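 further: cells exposed to compound for 16 hours before reading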
How it was run: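 Luminescent Caspase-Glo 3/7 readout after 16 hr compound exposure of human hepatocellular carcinoma HepG2 cells at 37 °C; qHTS concentration-response, normalized DMSO = 0%, 100 uM tamoxifen = 100%; AC50 by standard Hill equation.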

[5] = Cellular Toxicity (caspase-3) HUV-EC-C (AID 656); conditions: HUV-EC-C cells, caspase-3 activation (apoptosis), vehicle = 0, 100 µM tamoxifen = 100%; series mostly up to 92.2 µM
How it was run: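 HUV-EC-C cells (1000/well) in complete medium, compound-treated 16 h at 37 °C; caspase-3/7 activity read by Caspase-Glo 3/7 luminescence. Normalized to DMSO (basal) and 100 uM tamoxifen (100%); AC50 from Hill-equation concentration-response fits.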

[6] = Cellular Toxicity (caspase-3) MRC-5 (AID 659); conditions: MRC-5 cells, luminescence, normalized: DMSO 0%, 10 µM staurosporine 100%; series mostly up to 91.7 µM
How it was run: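 Luminescent Caspase-Glo 3/7 read-out (1 h, room temperature) after a 16 h, 37 °C compound exposure of MRC-5 lung fibroblasts at 1500 cells/well. Concentration-response AC50 from Hill equation; 0% DMSO, 100% 10 uM staurosporine.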

[7] = Cellular Toxicity (caspase-3) SK-N-SH (AID 661); conditions: SK-N-SH caspase-3 activation, qHTS; series mostly up to 91.7 µM;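 further: cells exposed to compound for 16 hours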; further: potency means the concentration at half of the fitted maximal effect
How it was run: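 Luminescent Caspase-Glo 3/7 read-out after 16 hr compound exposure of SK-N-SH neuroblastoma cells at 37 °C. Signal increase normalized to DMSO (basal) and 10 uM staurosporine (100%); AC50 from Hill equation fits of qHTS concentration-response data.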

[8] = Cellular Toxicity (caspase-3) Hek293 (AID 664); conditions: HEK293 caspase-3 activation, DMSO = 0%, 100 µM tamoxifen = 100%; at 92.2 µM (top of the series);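 further: cells exposed to compound for 16 h at 37 °C before readout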
How it was run: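 Luminescent Caspase-Glo 3/7 readout (aminoluciferin release) in HEK293 cells after 16 h compound treatment, 37 °C. Normalization: DMSO = basal, 100 uM tamoxifen = 100% stimulation. Concentration-response fitted with standard Hill equation for AC50.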

[9] = MultiTox-Fluor Cytotoxicity Assay - LYMP1-001 - Dead Cells (AID 946); conditions: LYMP1-001 lymphoblastoid cells, dead-cell protease fluorescence; series mostly up to 92.2 µM
How it was run: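 AC50 from Hill fit of concentration-response; data normalized to DMSO (basal) and 15 uM tetraoctylammonium bromide (100%). LYMP1-001 lymphoblastoid cells, 2500/well, 16 hr compound at 37 C; dead-cell protease fluorescence, Ex/Em 485/520.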

[10] = Cell Viability - LYMP1-002 - Assay at 16 hr (AID 948); conditions: LYMP1-002 lymphoblastoid cell viability; series mostly up to 92.2 µM
How it was run: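 LYMP1-002 human lymphoblastoid cells, 2500/well, were treated with compounds for 16 hr at 37 C in complete medium. Viability was read as intracellular ATP by CellTiter-Glo luminescence, and AC50 was derived from a Hill fit to concentration-response data.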

[11] = biological target: Voltage-gated inwardly rectifying potassium channel KCNH2 (Homo sapiens) (UniProt Q12809); experiment: qHTS Assay for Small Molecule Inhibitors of the Human hERG Channel Activity (AID 588834); conditions: U2OS BacMam hERG, FluxOR thallium flux fluorescence; series mostly up to 92.2 µM;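 further: lower thallium flux fluorescence means stronger hERG block; nearly all actives have a fitted effect of over 50% in size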; further: potency means the concentration at half of the fitted maximal effect
Chain of Voltage-gated inwardly rectifying potassium channel KCNH2 (Homo sapiens) (Q12809 whole entry, looked up): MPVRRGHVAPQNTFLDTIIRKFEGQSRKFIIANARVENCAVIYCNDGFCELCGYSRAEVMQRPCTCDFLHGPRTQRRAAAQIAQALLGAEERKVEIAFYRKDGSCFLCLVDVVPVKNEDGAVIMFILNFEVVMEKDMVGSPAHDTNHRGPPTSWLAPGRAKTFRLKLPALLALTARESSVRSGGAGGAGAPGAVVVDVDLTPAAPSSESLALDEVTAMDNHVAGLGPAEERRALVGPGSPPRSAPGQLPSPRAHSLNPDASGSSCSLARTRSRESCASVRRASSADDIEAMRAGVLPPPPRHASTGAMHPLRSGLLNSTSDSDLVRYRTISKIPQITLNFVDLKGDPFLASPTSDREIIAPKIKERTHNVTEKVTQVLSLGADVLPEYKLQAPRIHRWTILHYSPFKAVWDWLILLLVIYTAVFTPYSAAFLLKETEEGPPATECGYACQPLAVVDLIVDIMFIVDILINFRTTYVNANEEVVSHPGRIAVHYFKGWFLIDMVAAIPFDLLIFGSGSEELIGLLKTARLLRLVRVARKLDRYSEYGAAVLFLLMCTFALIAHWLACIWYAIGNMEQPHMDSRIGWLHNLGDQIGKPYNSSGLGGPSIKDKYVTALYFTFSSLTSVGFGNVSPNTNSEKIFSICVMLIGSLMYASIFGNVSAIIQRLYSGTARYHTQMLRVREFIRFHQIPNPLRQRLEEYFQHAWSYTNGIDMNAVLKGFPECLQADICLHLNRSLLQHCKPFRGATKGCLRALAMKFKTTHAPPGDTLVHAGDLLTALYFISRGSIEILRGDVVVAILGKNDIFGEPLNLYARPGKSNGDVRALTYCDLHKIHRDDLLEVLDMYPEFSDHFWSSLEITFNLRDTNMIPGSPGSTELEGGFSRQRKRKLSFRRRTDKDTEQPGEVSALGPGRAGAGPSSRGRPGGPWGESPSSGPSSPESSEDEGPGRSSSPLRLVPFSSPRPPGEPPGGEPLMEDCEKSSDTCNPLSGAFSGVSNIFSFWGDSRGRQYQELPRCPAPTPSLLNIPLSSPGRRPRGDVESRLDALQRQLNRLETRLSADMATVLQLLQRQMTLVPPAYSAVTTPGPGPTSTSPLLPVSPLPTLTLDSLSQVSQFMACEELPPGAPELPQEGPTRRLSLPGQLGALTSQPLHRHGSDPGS
How it was run: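 Thallium serves as surrogate for K+ influx through BacMam-delivered hERG in U2OS cells. Compounds are added for about 10 minutes after dye loading; stimulation buffer then starts flux, monitored kinetically on FDSS.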

[12] = biological target: Peroxisome proliferator-activated receptor alpha (Homo sapiens) (UniProt Q07869); experiment: qHTS assay for small molecule agonists of the peroxisome proliferator-activated receptor alpha (PPARalpha) signaling pathway (AID 651778); conditions: PathHunter PPARalpha complementation, chemiluminescence, 6 h; hits give high values
Chain of Peroxisome proliferator-activated receptor alpha (Homo sapiens) (Q07869 whole entry, looked up): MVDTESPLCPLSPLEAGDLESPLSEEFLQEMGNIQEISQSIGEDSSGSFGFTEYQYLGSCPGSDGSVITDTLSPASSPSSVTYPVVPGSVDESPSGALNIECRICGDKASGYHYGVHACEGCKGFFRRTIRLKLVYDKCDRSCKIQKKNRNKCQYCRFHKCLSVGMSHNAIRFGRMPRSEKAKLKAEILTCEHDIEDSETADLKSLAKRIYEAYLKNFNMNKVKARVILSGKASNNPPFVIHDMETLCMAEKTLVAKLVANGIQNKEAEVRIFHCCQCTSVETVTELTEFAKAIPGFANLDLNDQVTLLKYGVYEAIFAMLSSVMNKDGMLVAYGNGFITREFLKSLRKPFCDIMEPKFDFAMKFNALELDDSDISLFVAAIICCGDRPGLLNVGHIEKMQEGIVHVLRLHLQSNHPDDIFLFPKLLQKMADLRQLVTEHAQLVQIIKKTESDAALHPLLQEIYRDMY
How it was run: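 Chemiluminescence from complemented enzyme reported PPARalpha activation in cells after 6 hr of compound treatment at 37 C. The detection reagent was incubated for 60 min at room temperature, and compounds were scored as agonists.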

[13] = biological target: Cytochrome P450 3A4 (Homo sapiens) (UniProt P08684); experiment: qHTS Assay for Inhibitors and Substrates of Cytochrome P450 3A4 (AID 884); conditions: recombinant CYP3A4, Luciferin-PPXE luminescence; series mostly up to 57.1 µM; further: nearly all actives have a fitted effect of over 50% in size
Chain of Cytochrome P450 3A4 (Homo sapiens) (P08684 whole entry, looked up): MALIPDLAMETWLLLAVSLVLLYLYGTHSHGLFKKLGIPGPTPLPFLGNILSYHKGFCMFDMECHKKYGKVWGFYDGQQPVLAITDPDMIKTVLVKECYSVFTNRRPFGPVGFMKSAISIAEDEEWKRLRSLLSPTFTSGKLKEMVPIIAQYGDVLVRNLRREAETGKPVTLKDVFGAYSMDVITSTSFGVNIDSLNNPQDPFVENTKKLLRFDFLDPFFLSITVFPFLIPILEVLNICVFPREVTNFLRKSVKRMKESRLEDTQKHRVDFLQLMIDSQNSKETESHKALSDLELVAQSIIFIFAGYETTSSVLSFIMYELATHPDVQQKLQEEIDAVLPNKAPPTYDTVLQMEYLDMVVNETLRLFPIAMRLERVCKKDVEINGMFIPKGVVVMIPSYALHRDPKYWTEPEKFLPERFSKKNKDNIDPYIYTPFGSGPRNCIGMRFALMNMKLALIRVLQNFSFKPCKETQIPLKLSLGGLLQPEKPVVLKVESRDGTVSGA
How it was run: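 Luminescent readout of luciferin produced by CYP3A4 (20 nM) dealkylation of Luciferin-PPXE, 25 uM (its KM). NADPH-driven reaction ran 60 min at RT after 10 min compound preincubation; data scaled to 57 uM ketoconazole as 100% inhibition.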

Compound	Potency [1]	Potency [2]	Potency [3]	outcome [4]	outcome [5]	outcome [6]	Potency [7]	caspase-3 activation [8]	outcome [9]	outcome [10]	Potency [11]	max response [12]	Potency [13]
Oc1ccc(Cl)c(Cl)c1Cl	> 92 µM	inactive	inactive	inactive	inactive	inactive	inactive	1.72%	inactive	inactive	inactive	0.378%	–
S=C1NCCN1	> 92 µM	inactive	inactive	inactive	inactive	inactive	inactive	-0.864%	inactive	inactive	inactive	-2.28% and 8.96%	inactive
CSSC	> 92 µM	inactive	inactive	inactive	inactive	inactive	inactive	-3.42%	inactive	inactive	inactive	-6.95%	inactive
O=c1ccc(=O)[nH][nH]1	> 92 µM	–	inactive	inactive	inactive	inactive	inactive	-1%	inactive	inactive	inactive	-0.0075% and -1.1%	inactive
CN(C)C(=O)Cl	> 92 µM	inactive	inactive	inactive	inactive	inactive	inactive	-0.876%	inactive	inactive	inactive	-4.05%	inactive
C=CC#N	> 92 µM	inactive	inactive	inactive	inactive	inactive	inactive	-0.49%	inactive	inactive	inactive	-1.02%	inactive
BrCC(Br)C1CCC(Br)C(Br)C1 (configuration not stated)	> 92 µM	–	inactive	inactive	inactive	inactive	inactive	6.64%	inactive	inactive	22.4 µM (active)	4.79%	inactive
N#C/C(N)=C(/N)C#N	> 92 µM	–	inactive	inactive	inactive	inactive	inactive	-2.4%	inactive	inactive	inactive	-0.162%	inactive
OC[P+](CO)(CO)CO	> 92 µM	inactive	inactive	inactive	inactive	inactive	inactive	0.818%	inactive	inactive	inactive	-6.87% and -1.39%	inactive
CCOC(=O)C1OC1(C)c1ccccc1 (configuration not stated)	> 92 µM	inactive	inactive	inactive	inactive	inactive	inactive	1.59%	inactive	inactive	inactive	4.47%	inactive
COc1c(C(C)(C)C)cc([N+](=O)[O-])c(C)c1[N+](=O)[O-]	> 92 µM	inactive	inactive	inactive	inactive	inactive	inactive	1.65%	inactive	inactive	31.6 µM (active)	1.79%	inactive
COC(=O)c1ccccc1N	> 92 µM	inactive	inactive	inactive	inactive	inactive	inactive	-1.69%	inactive	inactive	inactive	-6.67%	inactive
CCN(CC)N=O	> 92 µM	inactive	inactive	inactive	inactive	inactive	inactive	1.39%	inactive	inactive	inactive	2.1%	inactive
O=[N+]([O-])c1ccc(O)c([N+](=O)[O-])c1	> 92 µM	inactive	inactive	inactive	inactive	inactive	inactive	-5.23%	inactive	inactive	inactive	-7.09%	inactive
CCN(CC)CCO	> 92 µM	inactive	inactive	inactive	inactive	inactive	inactive	4.32%	inactive	inactive	inactive	-3.44%	inactive
Oc1cccc(Cl)c1	> 92 µM	inactive	inactive	inactive	inactive	inactive	inactive	-0.037%	inactive	inactive	inactive	16.7%	inactive
Cc1cccc(C)c1N	> 92 µM	inactive	inactive	inactive	inactive	inactive	inactive	0.142%	inactive	inactive	inactive	1.61%	inactive
CC(C)C#N	> 92 µM	inactive	inactive	inactive	inactive	inactive	inactive	1.03%	inactive	inactive	inactive	2.25%	inactive
CC(C)OS(C)(=O)=O	> 92 µM	inactive	inactive	inactive	inactive	inactive	inactive	-0.589%	inactive	inactive	inactive	-9.26%	inactive
CCSC(=O)N1CCCCCC1	> 92 µM	–	inactive	inactive	inactive	inactive	inactive	2.55%	inactive	inactive	inactive	3.66% and -1.17%	inactive
CCNCC	> 92 µM	inactive	inactive	inactive	inactive	inactive	inactive	1.2%	inactive	inactive	inactive	7.15%	inactive
CCCCOCC1CO1 (configuration not stated)	> 92 µM	inactive	inactive	inactive	inactive	inactive	inactive	3.87%	inactive	inactive	inactive	-2.14%	inactive
C=CCOCC1CO1 (configuration not stated)	> 92 µM	inactive	inactive	inactive	inactive	inactive	inactive	2.83%	inactive	inactive	inactive	11.4%	inactive
BrCC(Br)(Br)Br	> 92 µM	inactive	inactive	inactive	inactive	inactive	25.1 µM (active)	7.98%	inactive	inactive	inactive	-5.78%	inactive
